Several values for one entry are separate records, joined by “and”; a condition that tells them apart may be missing. Identical values can stand only once. Activity calls are given as the source filed them.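 Rule for the calls, unless noted: active = compounds whose cell count with miR-34 switched on is under 0.7 times the count with it off; inactive = the rest.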
How the values were obtained:
[1] = sensitizers of A549 cells to miR-34 induction, primary screen, imaging, A549 dox-inducible miR-34, nuclei and caspase counts (AID 1347080); details: A549 miR-34 inducible, Hoechst nuclei count, 48 h
[2] = survival rescue of mitochondrial mutant cells in low glucose, primary screen, MELAS cybrids, Rieske KO mouse fibroblasts, CellTiter-Glo (AID 1508586;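 active = mean z-score across replicates of 1.96 or higher in either the MELAS or the Rieske mutant cell line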;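 note: z relative to plate mean and SD of compound and empty wells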)
[3] = target: NAD(+) hydrolase SARM1 (Homo sapiens) (UniProt Q6SZW1); assay: SARM1 TIR NADase inhibitors, cell lysate, NAD-Glo luminescence (AID 1508614;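 active = compound whose remaining NAD level is above about 45 nM, limit read from the data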;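 note: higher remaining NAD means stronger inhibition of SARM1 NADase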); details: SAM-TIR HEK293T lysate NADase, at 1 µM, stronger effect = higher value
Sequence of NAD(+) hydrolase SARM1 (Homo sapiens) (Q6SZW1 whole entry, looked up, the tested form may be a part): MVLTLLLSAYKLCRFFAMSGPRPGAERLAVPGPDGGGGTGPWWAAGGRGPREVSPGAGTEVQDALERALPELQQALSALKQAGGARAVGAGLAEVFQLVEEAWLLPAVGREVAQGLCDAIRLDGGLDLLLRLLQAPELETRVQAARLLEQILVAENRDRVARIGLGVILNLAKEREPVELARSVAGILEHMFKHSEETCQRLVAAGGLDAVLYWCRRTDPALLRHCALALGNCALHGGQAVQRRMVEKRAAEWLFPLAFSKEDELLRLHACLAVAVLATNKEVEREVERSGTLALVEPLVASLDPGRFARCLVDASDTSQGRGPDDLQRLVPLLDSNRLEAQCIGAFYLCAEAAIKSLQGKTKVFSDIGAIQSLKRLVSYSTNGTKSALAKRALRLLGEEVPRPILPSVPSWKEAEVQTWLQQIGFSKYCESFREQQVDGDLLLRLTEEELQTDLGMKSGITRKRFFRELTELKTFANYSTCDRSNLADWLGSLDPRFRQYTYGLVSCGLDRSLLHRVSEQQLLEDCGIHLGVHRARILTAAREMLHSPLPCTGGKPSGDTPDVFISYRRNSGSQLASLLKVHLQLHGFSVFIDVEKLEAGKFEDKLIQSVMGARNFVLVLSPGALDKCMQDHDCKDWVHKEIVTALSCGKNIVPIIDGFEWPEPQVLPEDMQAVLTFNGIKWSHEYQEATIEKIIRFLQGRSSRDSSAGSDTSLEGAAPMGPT

[4] = target: Mitogen-activated protein kinase 7 (Homo sapiens) (UniProt Q13164); assay: ERK5 transactivation activators in reporter cells, primary screen, cell-based, HTS (AID 1508626;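 active = luciferase signal above three times the same-plate solvent-only control wells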;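 note: luciferase driven by Gal4-ERK5 fusion binding five Gal4 sites before minimal TATA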); details: HeLa Gal4-ERK5 transactivation, 18 h, at 5 µM, stronger effect = higher value
Sequence of Mitogen-activated protein kinase 7 (Homo sapiens) (Q13164 whole entry, looked up, the tested form may be a part): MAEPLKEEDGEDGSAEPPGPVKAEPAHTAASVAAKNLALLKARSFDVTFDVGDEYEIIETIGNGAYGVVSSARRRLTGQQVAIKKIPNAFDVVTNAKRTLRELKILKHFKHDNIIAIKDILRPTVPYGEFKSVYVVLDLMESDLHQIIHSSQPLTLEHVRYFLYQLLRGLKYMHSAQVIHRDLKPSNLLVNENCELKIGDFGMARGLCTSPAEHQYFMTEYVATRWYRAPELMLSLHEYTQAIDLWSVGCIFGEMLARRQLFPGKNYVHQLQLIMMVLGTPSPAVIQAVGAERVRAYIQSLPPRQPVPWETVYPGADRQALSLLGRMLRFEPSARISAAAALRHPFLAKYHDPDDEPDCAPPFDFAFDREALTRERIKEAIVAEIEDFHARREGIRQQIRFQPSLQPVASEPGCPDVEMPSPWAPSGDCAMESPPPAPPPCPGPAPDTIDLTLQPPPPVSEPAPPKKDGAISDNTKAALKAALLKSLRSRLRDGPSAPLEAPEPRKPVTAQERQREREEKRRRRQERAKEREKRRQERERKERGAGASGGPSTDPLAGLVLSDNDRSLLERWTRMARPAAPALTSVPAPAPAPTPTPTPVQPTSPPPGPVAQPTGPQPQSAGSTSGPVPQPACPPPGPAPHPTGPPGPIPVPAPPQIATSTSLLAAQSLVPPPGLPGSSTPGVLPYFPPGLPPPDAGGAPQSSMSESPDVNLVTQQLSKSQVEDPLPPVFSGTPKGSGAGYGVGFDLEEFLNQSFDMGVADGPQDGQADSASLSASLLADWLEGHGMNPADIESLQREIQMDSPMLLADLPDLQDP

[5] = viability rescue of complex I mutant cybrids, primary screen, cell-based, galactose medium, ATP luminescence (AID 1645843;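 active = z-score of at least 1.8 in each of two replicates, scored against plate mean and spread of sample wells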;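 note: positive z means more ATP and so rescue of galactose-driven cybrid death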); details: complex I mutant cybrid cells, 72 h, stronger effect = higher value
[6] = stronger effect = lower value, cell number ratio, induced over uninduced
[7] = measured here: relative caspase fold change +Dox/-Dox
[8] = measured here: total cells with miR-34 induction, stronger effect = lower value
[9] = measured here: total cells without miR-34 induction
[10] = MELAS cybrid survival, CellTiter-Glo 48 h, stronger effect = higher value
[11] = Rieske KO mouse fibroblast survival, CellTiter-Glo 72 h

Row | Structure (SMILES) | fold change [1, 6] | fold change [1, 7] | cell count [1, 8] | cell count [1, 9] | z-score [2, 10] | z-score [2, 11] | remaining NAD [3] | luciferase signal [4] | z-score [5]
1 | CN(C/C=C/C#CC(C)(C)C)Cc1cccc2ccccc12 | 0.935 (inactive) and 0.938 (inactive) | 4.07 and 1.16 | 11600 and 9190 | 12400 and 9800 | 0.287 (inactive) and -0.488 (inactive) | -0.0957 and -0.937 | 10 nM (inactive) | 52 AU (inactive) | -1.48 (inactive)
2 | CCN(CC)C(=O)N1CCN(C)CC1 | 0.919 (inactive) and 0.923 (inactive) and 0.836 (inactive) | 1.19 and 0.187 and 0.88 | 8740 and 9030 and 11300 | 9520 and 9780 and 13500 | 0.833 (inactive) and 0.0717 (inactive) | -0.23 and -0.00609 | 10 nM (inactive) | 60 AU (inactive) | 0.74 (inactive)
3 | COc1ccc(C(=O)NCc2ccc(OCCN(C)C)cc2)cc1OC | 0.832 (inactive) and 1.01 (inactive) and 0.841 (inactive) | 0.68 and 1.38 and 1.73 | 8010 and 10500 and 9070 | 9630 and 10400 and 10800 | 0.424 (inactive) and 1.16 (inactive) | -0.0117 and -0.161 | 14 nM (inactive) |  | 0.35 (inactive) and 0.59 (inactive)
4 | CC1CCC(NC(=O)N(CCCl)N=O)CC1 (stereo unspecified) | 0.814 (inactive) | 5.15 | 9380 | 11500 |  |  | 10 nM (inactive) | 44 AU (inactive) | 
5 | O=C(O)CCCCC1CCSS1 (stereo unspecified) | 1.15 (inactive) | 0.668 | 6920 | 6020 |  |  | 10 nM (inactive) |  | 
6 | O=C(O)c1cc(O)c(O)c(O)c1 | 0.943 (inactive) | 4.52 | 11500 | 12200 |  |  | 10 nM (inactive) | 100 AU (inactive) | 
7 | CN1CCN(c2cc3c(cc2F)c(=O)c(C(=O)O)cn3-c2ccc(F)cc2)CC1 | 0.87 (inactive) | 0.995 | 6840 | 7860 |  |  | 10 nM (inactive) |  | 
8 | NC(=O)c1ccccc1O | 0.92 (inactive) | 3.12 | 11700 | 12800 |  |  | 10 nM (inactive) | 56 AU (inactive) | 
9 | NC1CCN(c2nc3c(cc2F)c(=O)c(C(=O)O)cn3-c2ccc(F)cc2F)C1 (stereo unspecified) | 0.986 (inactive) and 0.879 (inactive) | 1.53 and 1.43 | 9740 and 8420 | 9880 and 9570 | -0.38 (inactive) and 0.118 (inactive) | -2.21 and -0.244 |  |  | 0.62 (inactive) and -0.04 (inactive)
10 | CN(CCCN1c2ccccc2CCc2ccccc21)CC(=O)c1ccc(Cl)cc1 | 0.782 (inactive) and 0.894 (inactive) | 1.92 and 1.33 | 5730 and 6590 | 7330 and 7370 | 0.202 (inactive) | 0.354 |  |  | -1.82 (inactive) and -0.185 (inactive)
11 | CCCCCC(C)N (stereo unspecified) | 0.893 (inactive) | 1.93 | 11000 | 12400 |  |  | 10 nM (inactive) |  | 
12 | Oc1ccc(Cl)c2cccnc12 | 0.902 (inactive) | 0.654 | 10900 | 12000 |  |  | 10 nM (inactive) | 60 AU (inactive) | 
13 | CC1(C)S[C@@H]2[C@H](NC(=O)C(C(=O)O)c3ccccc3)C(=O)N2[C@H]1C(=O)O (stereo partly specified) | 0.874 (inactive) | 0.602 | 11000 | 12600 |  |  | 10 nM (inactive) | 84 AU (inactive) | 
14 | CN1CCN(C2=Nc3cc(F)ccc3Cc3ccccc32)CC1 | 0.822 (inactive) and 0.853 (inactive) | 1.3 and 0.98 | 5980 and 8510 | 7280 and 9980 | -0.621 (inactive) | 0.127 |  |  | -0.47 (inactive) and -0.18 (inactive)
15 | CCN(CC)C(=O)c1cccc(C)c1 | 0.989 (inactive) | 1.76 | 11700 | 11800 |  |  | 10 nM (inactive) | 68 AU (inactive) | 
16 | CN1CCCN=C1COC(=O)C(O)(c1ccccc1)C1CCCCC1 (stereo unspecified) | 0.832 (inactive) | 3.67 | 10300 | 12400 |  |  | 10 nM (inactive) | 80 AU (inactive) | 
17 | CO/N=C1\CN(c2nc3c(cc2F)c(=O)c(C(=O)O)cn3C2CC2)CC1CN (stereo unspecified) | 0.847 (inactive) | 1.93 | 10700 | 12600 |  |  | 10 nM (inactive) | 40 AU (inactive) | 
18 | C[C@@H]1CN(c2c(F)c(F)c3c(=O)c(C(=O)O)cn(C4CC4)c3c2F)C[C@H](C)N1 | 0.896 (inactive) | 0.855 | 8680 | 9690 |  |  | 10 nM (inactive) |  | 
19 | NC(=O)NC(=O)Cc1ccccc1 | 0.88 (inactive) | 0.863 | 11800 | 13400 |  |  | 10 nM (inactive) | 160 AU (inactive) | 
20 | O=C(CCBr)N1CCN(C(=O)CCBr)CC1 | 0.869 (inactive) | 2.68 | 6360 | 7310 |  |  | 10 nM (inactive) | 92 AU (inactive) | 
21 | Nc1ccc(C(=O)Oc2ccccc2)c(O)c1 | 0.872 (inactive) | 1.07 | 9720 | 11100 |  |  | 10 nM (inactive) | 84 AU (inactive) | 
22 | O=C(O)c1ccc(S(=O)(=O)N(Cl)Cl)cc1 | 0.899 (inactive) | 0.716 | 11500 | 12800 |  |  | 10 nM (inactive) | 48 AU (inactive) | 
23 | CC(=O)OCC(COC(C)=O)OC(C)=O | 0.85 (inactive) | 3.03 | 10700 | 12600 |  |  | 10 nM (inactive) | 8 AU (inactive) | 
24 | CC(=O)OCC1=C(C(=O)O)N2C(=O)[C@@H](NC(=O)CSc3ccncc3)[C@H]2SC1 | 0.915 (inactive) | 4.65 | 11600 | 12700 |  |  | 10 nM (inactive) | 32 AU (inactive) | 

— PubChem BioAssay
